Test results as given in PubChem BioAssay (NCATS).
Where “and” joins values, the source holds several entries; their conditions need not be identical. Equal values may be shown once. Results filed as inconclusive are left out. Values without a mark were called inactive. Calls of active or inactive are those of the source. Calls come from the whole dose curve; as a rule, active = well fitted cell-killing curve with a large enough effect; inconclusive = small, poorly fitted or top-dose-only effect; inactive = flat fitted curve, though single readings scatter.

Columns and labels:
[1] = Cellular viability qHTS for adrenocortical cancer (ACC) cell line SW-13 (AID 1963989); conditions: SW-13 ACC cells viability, CellTiter-Glo, 48 h; activity (max response): active compounds read low; note: nearly all actives have a fitted effect of over 65% in size;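 for activity (max response): cells grown in serum-free medium with ITS supplement; % is set by controls: 0 for no effect and ±100 for the full control effect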
Method in brief: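 Viability was read as CellTiter-Glo luminescence after 48 h compound treatment (up to 46 uM final) of SW-13 cells grown serum-free; titration curves were fit with a four-parameter logistic model to give IC50 and efficacy.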

[2] = Cellular viability qHTS for adrenocortical cancer (ACC) cell line NCI-H295R (AID 1963990); conditions: CellTiter-Glo ATP luminescence, 48 h; series mostly up to 46.1 µM; note: nearly all actives have a fitted effect of over 60% in size
Method in brief: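 CellTiter-Glo ATP luminescence, read 48 h after compound addition, measured viability of NCI-H295R adrenocortical cells grown serum-free with ITS. Final concentrations spanned up to 46 uM. Data normalized to DMSO and doxorubicin, fitted for IC50 and maximal response.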
Potency is the fitted concentration of half-maximal effect.

Compound	activity (max response) [1] [%]	Potency [2]	Potency [1]
Cc1cccc(Nc2ccccc2C(=O)O)c1C	8.3	inactive	
c1ccc2c(c1)CCCC2C1=NCCN1 (centres undefined)	5.7	inactive	
O=C(O)Cc1ccc(CCNS(=O)(=O)c2ccc(Cl)cc2)cc1	-0.672	inactive	
Cc1nc2ccccn2c(=O)c1CCN1CCC(C(=O)c2ccc(F)cc2)CC1	-20	inactive	
C=CCOc1cc(Cl)ccc1C(=O)NCCN(CC)CC	-0.164	inactive	
CC(=O)[C@@]1(O)CC[C@H]2[C@@H]3CCC4=CC(=O)CC[C@]4(C)[C@H]3CC[C@@]21C	-6.65	inactive	
CC(=O)OCC(=O)[C@@]1(O)[C@H](C)C[C@H]2[C@@H]3CCC4=CC(=O)C=C[C@]4(C)[C@@]3(F)[C@@H](O)C[C@@]21C	2.72	inactive	
CN(C)N(C)C(=O)[C@@]1(Cc2ccccc2)CCCN(C(=O)[C@@H](Cc2c[nH]c3ccccc23)NC(=O)C(C)(C)N)C1	-15.4	inactive	
Cc1ccccc1C(=O)N1CC/C(=N\OS(=O)(=O)O)c2ccc(Cl)cc21	5.63	inactive	
CN1CCC(=C2c3ccccc3CCc3cccnc32)CC1	5.98	inactive	
O=C(O)c1ccccc1-c1ccc(/C=c2\sc3nc4cc(Br)cnc4n3c2=O)o1	-2.9	inactive	
Cc1nnc(SCC2=C(C(=O)O)N3C(=O)[C@@H](NC(=O)Cn4cnnn4)[C@H]3SC2)s1	10	inactive	
N#Cc1ccc(N(Cc2ccc(Br)cc2)n2cnnc2)cc1	-0.886	inactive	
CN/C(=C\[N+](=O)[O-])NCCSCc1ccc(CN(C)C)o1	0.385	inactive	
CC(O)Cn1cnc2c1c(=O)n(C)c(=O)n2C (centres undefined)	-7.87	inactive	
CC(C)(Oc1ccc(Cl)cc1)C(=O)OCCCOC(=O)C(C)(C)Oc1ccc(Cl)cc1	0.371	inactive	

Compound	activity (max response) [1] [%]	Potency [2]	Potency [1]
C[N+]1(C)CCC(OC(=O)C(O)(c2ccccc2)C2CCCC2)C1 (centres undefined)	7.55	inactive	
CC(C)(CO)n1cc(C(=O)c2cncc(NC(=O)Cc3ccc(Cl)cn3)c2)c2cnc(N)nc21	-13.5	inactive	
Cc1ccc(/C(=C\CN2CCCC2)c2ccccn2)cc1	2.73	inactive	
C1=CC2C3C=CC(C3)C2C1 (centres undefined)	5.69	inactive	
C[C@H]1CC2[C@@H]3CCC4=CC(=O)C=C[C@]4(C)[C@@]3(F)[C@@H](O)C[C@]2(C)[C@@]1(O)C(=O)CO (some centres undefined)	-7.86	inactive	
N[C@@H](Cc1cc(I)c(O)c(I)c1)C(=O)O	8.5	inactive	
C[C@H](Nc1nc(N[C@H](C)C(F)(F)F)nc(-c2cccc(Cl)n2)n1)C(F)(F)F	-11.6	inactive	
CC(=O)Oc1cccc2c1C(=O)c1c(OC(C)=O)cc(C(=O)O)cc1C2=O	-7.7	inactive	
OCCOCCN1CCN(C2=Nc3ccccc3Sc3ccccc32)CC1	-9.48	inactive	
Cc1[nH]c2ccc(F)cc2c1-c1nc2c3cccnc3c3ncccc3c2[nH]1		3.16 µM (active)	2.24 µM (active)
CC(=O)Nc1ccc(C(=O)NC(C)(C)C)cc1	-16.7	inactive	
COc1cccc2c1C(=O)c1c(O)c3c(c(O)c1C2=O)C[C@@](O)(C(C)=O)C[C@@H]3O[C@H]1C[C@H](N)[C@H](O)[C@H](C)O1		461 nM (active) and 2.24 µM (active)	51.7 nM (active) and 501 nM (active)
O=C(OCC(COC(=O)c1cccnc1)(COC(=O)c1cccnc1)COC(=O)c1cccnc1)c1cccnc1	-1.24	inactive	
C[C@]12CC[C@@H]3c4ccc(O)cc4CC[C@H]3[C@@H]1C[C@@H](O)[C@@H]2O	-7.09	inactive	
CC(C)N(CCCNC(=O)Nc1ccc(C(C)(C)C)cc1)C[C@H]1O[C@@H](n2ccc3c(N)ncnc32)[C@H](O)[C@@H]1O	-3.92	inactive	
CN(C)[C@@H]1C(=O)C(C(N)=O)=C(O)[C@@]2(O)C(=O)C3=C(O)c4c(O)ccc(Cl)c4[C@@H](O)[C@H]3C[C@@H]12	-3.2	inactive	
